The source of these data is PubChem BioAssay (EPA / NIEHS).

The nature of assay [1]: ATG_Oct_MLP_CIS: Attagene CIS-FACTORIAL HepG2 Assay for human Octamer-Binding Transcription Factor (Oct) (AID 2282993). The note with it: HepG2 Attagene cis-factorial Oct reporter, mRNA; actives raise or lower the signal. Put shortly: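 HepG2, transient MRTU transfection, cis promoter elements; 24 h dosing; RT-PCR/CE fluorescence read-out of reporter mRNA; fit both directions vs DMSO.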

Assay [2] is described as follows: BSK_3C_TissueFactor: BioMAP Diversity Plus: 3C Assay for Tissue Factor Biomarker Activity (AID 2282997). The note with it: BioMAP 3C HUVEC, tissue factor biomarker readout; actives raise or lower the signal. A digest of the protocol:
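HUVEC were treated 24 h, then surface tissue factor measured by ELISA and fitted bidirectionally against DMSO. Parallel SRB total-protein staining assessed overt cytotoxicity at the same time point.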

Assay [3] in a line: BSK_3C_VCAM1: BioMAP Diversity Plus: 3C Assay for Vascular cell adhesion molecule 1 (VCAM1) Biomarker Activity (AID 2282999). The note with it: BioMAP 3C HUVEC, VCAM1 ELISA, cytokine-stimulated; actives raise or lower the signal. Put shortly:
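Human umbilical vein endothelial cells were dosed with compound for 24 h, after which cell-surface VCAM-1 was quantified by ELISA. Bidirectional curve fitting used DMSO as negative control and activity baseline.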

Assay [4] in a line: BSK_4H_Eotaxin3: BioMAP Diversity Plus: 4H Assay for Eotaxin 3 Biomarker Activity (AID 2283000).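 On outcome: CCL26 protein level quantified by ELISA in parallel with SRB cytotoxicity check.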 Conditions: primary human endothelial cells (HUVEC); actives raise or lower the signal. Put shortly:
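Eotaxin-3 (CCL26) levels were measured by ELISA in HUVEC primary cultures 24 h post-dosing. Gain or loss of signal was fitted in both directions, with DMSO serving as baseline and negative control.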

For assay [5], the target named is human Peroxisome Proliferator-activated Receptor alpha (PPARa), PPARA (gene 5465) (UniProt Q07869). The experiment in a line: ATG_PPARa_TRANS: Attagene TRANS-FACTORIAL HepG2 Assay for human Peroxisome Proliferator-activated Receptor alpha (PPARa) (AID 2283001; active means hit-call score of the fitted dose curve at least 0.9, where 1 is the maximum;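 on AC50: potency for gain of reporter signal over DMSO so agonist or activator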). Put shortly:
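Gain-of-signal endpoint: reporter mRNA induction relative to DMSO, detected by fluorescent RT-PCR and capillary electrophoresis. HepG2 cells transiently carried GAL4-UAS-driven reporter units plus NR-Gal4 fusion; exposure lasted 24 h.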

Read-out in assay [6]: Intercellular Adhesion Molecule 1 (ICAM1), ICAM1 (gene 3383)
The experiment in a line: BSK_3C_ICAM1: BioMAP Diversity Plus: 3C Assay for Intercellular Adhesion Molecule 1 (ICAM1) Biomarker Activity (AID 2283003). Conditions: primary human endothelial cells (HUVEC); actives raise or lower the signal. Put shortly: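 HUVEC primary cells stimulated under 3C conditions; ICAM1 measured by ELISA 24 h after compound dosing. Curves fitted bidirectionally against the DMSO baseline. Overt cytotoxicity checked by SRB staining of parallel cultures.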

Assay [7] in a line: BSK_3C_Proliferation: Cell Proliferation Assessment in the BioMAP Diversity Plus: 3C Assay (AID 2283006).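 On AC50: potency may reflect either rise or fall in cell number versus DMSO.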 The note with it: primary human endothelial cells (HUVEC). Put shortly:
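Subconfluent HUVEC (3C system) cultured with chemical; relative cell number read at 48 h by sulforhodamine B total-protein staining (0.1% SRB after 10% TCA fixation, 560 nm). Bidirectional fit relative to DMSO.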

Assay [8] concerns the target Peroxisome proliferator-activated receptor gamma (Homo sapiens) (UniProt P37231). In words: ATG_PPARg_TRANS: Attagene TRANS-FACTORIAL HepG2 Assay for human Peroxisome Proliferator-activated Receptor-gamma (PPARg) (AID 2283007; active means hit-call score of the fitted dose curve at least 0.9, where 1 is the maximum). Put shortly:
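Twenty-four hours after chemical dosing of transiently transfected HepG2 cells, isolated RNA was converted to cDNA, reporter sequences amplified and 6-FAM-labelled, then HpaI-digested and analysed by capillary electrophoresis. Signal increase against DMSO was fitted.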

Assay [9] concerns the target human RAR-related Orphan Receptor gamma (RORg), RORC (gene 6097) (UniProt P51449). The experiment in a line: ATG_RORg_TRANS: Attagene TRANS-FACTORIAL HepG2 Assay for human RAR-related Orphan Receptor gamma (RORg) (AID 2283011; active means hit-call score of the fitted dose curve at least 0.9, where 1 is the maximum). Put shortly:
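HepG2 cells transiently transfected with GAL4-UAS reporter units and chimeric RORg-Gal4 construct; after 24 h chemical exposure, reporter mRNA measured by RT-PCR with fluorescent capillary electrophoresis, gain of signal fitted against DMSO.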

For assay [10], the target named is Retinoic acid receptor RXR-alpha (Homo sapiens) (UniProt P19793). In words: ATG_RXRa_TRANS: Attagene TRANS-FACTORIAL HepG2 Assay for human Retinoid X Receptor alpha (RXRa) (AID 2283012; active means hit-call score of the fitted dose curve at least 0.9, where 1 is the maximum). Put shortly:
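HepG2 cells transiently transfected with GAL4-UAS reporter units and chimeric RXRa-Gal4 protein, treated 24 h. Reporter mRNA measured by RT-PCR, fluorescent labelling, HpaI digestion and capillary electrophoresis. Induction fitted against DMSO.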

Assay [11] concerns the target human Retinoid X Receptor beta (RXRb), RXRB (gene 6257) (UniProt P28702). The experiment in a line: ATG_RXRb_TRANS: Attagene TRANS-FACTORIAL HepG2 Assay for human Retinoid X Receptor beta (RXRb) (AID 2283013; active means hit-call score of the fitted dose curve at least 0.9, where 1 is the maximum). A digest of the protocol:
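HepG2 cells were transiently transfected with multiplexed GAL4-UAS reporters and a chimeric RXRb-Gal4 construct, then exposed for 24 h. Reporter mRNA was quantified by RT-PCR, FAM labeling, HpaI digestion and capillary electrophoresis; gain of signal was scored against DMSO.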

For assay [12], the target named is human Thyroid Receptor alpha (THRa1), THRA (gene 7067) (UniProt P10827). In words: ATG_THRa1_TRANS: Attagene TRANS-FACTORIAL HepG2 Assay for human Thyroid Receptor alpha (THRa1) (AID 2283014; active means hit-call score of the fitted dose curve at least 0.9, where 1 is the maximum). A digest of the protocol:
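HepG2 cells transiently transfected with chimeric NR-Gal4 and GAL4-UAS reporter units, dosed 24 h. Reporter mRNA quantified by RT-PCR, fluorescent labeling, HpaI digestion and capillary electrophoresis; gain-of-signal fit versus DMSO.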

Read-out in assay [13]: Interleukin-1 alpha (IL1a), IL1A (gene 3552)
The experiment in a line: BSK_BE3C_IL1a: BioMAP Diversity Plus: BE3C Assay for Interleukin-1 alpha (IL1a) Biomarker Activity (AID 2283016). Conditions: primary human bronchial epithelial cells; actives raise or lower the signal. A digest of the protocol: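 Human primary bronchial epithelial cells, 24 h chemical exposure; IL-1a quantified by ELISA, fitted bidirectionally against DMSO. Cytotoxicity assessed in parallel by SRB total-protein staining at the time of measurement.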

The target in assay [14] is Cellular tumor antigen p53 (Homo sapiens) (UniProt P04637). The experiment in a line: ATG_p53_CIS: Attagene CIS-FACTORIAL HepG2 Assay for human p53 Transcription Factor (AID 2282994). Conditions: HepG2 p53 cis-element reporter, Attagene mRNA; actives raise or lower the signal. Put shortly:
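HepG2, transient MRTU transfection (cis promoter elements, endogenous TFs); 24 h dosing; RNA isolation, RT-PCR, 6-FAM primer extension, HpaI digest, CE fluorescence; bidirectional fit vs DMSO.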

A short description of assay [15]: BSK_3C_uPAR: BioMAP Diversity Plus: 3C Assay for Urokinase-type plasminogen activator receptor (uPAR) Biomarker Activity (AID 2282998). Conditions: BioMAP 3C HUVEC, uPAR biomarker ELISA; actives raise or lower the signal. A digest of the protocol: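 A multiplexed primary-cell system built on human umbilical vein endothelium was used, with chemical present for 24 h before reading. Cell-surface uPAR was detected by ELISA; signal change in either direction counted against DMSO.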

The target in assay [16] is Nuclear receptor subfamily 1 group I member 2 (Homo sapiens) (UniProt O75469). In words: ATG_PXR_TRANS: Attagene TRANS-FACTORIAL HepG2 Assay for human Pregnane X Receptor (PXR) (AID 2283008; active means hit-call score of the fitted dose curve at least 0.9, where 1 is the maximum). Put shortly:
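Read-out is fluorescence of labelled reporter cDNA fragments separated by capillary electrophoresis after RT-PCR and HpaI digestion. Source: HepG2 cells carrying PXR-GAL4/UAS reporter constructs, treated 24 h; activity fitted upward relative to DMSO.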

Read-out in assay [17]: E-selectin (Homo sapiens) (UniProt P16581)
In words: BSK_3C_Eselectin: BioMAP Diversity Plus: 3C Assay for Eselectin Biomarker Activity (AID 2283015).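 Further: cell surface E-selectin protein quantified by ELISA 24 h after dosing.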 Conditions: primary human endothelial cells (HUVEC); actives raise or lower the signal. A digest of the protocol:
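Primary human umbilical vein endothelial cells (3C system), read 24 h after compound addition; E-selectin measured by ELISA. Bidirectional curve fitting against DMSO baseline; cytotoxicity by parallel SRB total-protein staining.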

The target in assay [18] is human Retinoic Acid Receptor beta (RARb), RARB (gene 5915) (UniProt P10826). In words: ATG_RARb_TRANS: Attagene TRANS-FACTORIAL HepG2 Assay for human Retinoic Acid Receptor beta (AID 2283004; active means hit-call score of the fitted dose curve at least 0.9, where 1 is the maximum). A digest of the protocol: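 HepG2 cells were transiently transfected with GAL4-UAS reporter units that report activity of exogenous chimeric NR-Gal4 proteins, then exposed to compound for 24 h. Reporter mRNA was quantified by RT-PCR with capillary electrophoresis fluorescence, as gain of signal over DMSO.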
Chain of human Retinoic Acid Receptor beta (RARb), RARB (gene 5915) (P10826 whole entry, looked up, the tested form may be a part): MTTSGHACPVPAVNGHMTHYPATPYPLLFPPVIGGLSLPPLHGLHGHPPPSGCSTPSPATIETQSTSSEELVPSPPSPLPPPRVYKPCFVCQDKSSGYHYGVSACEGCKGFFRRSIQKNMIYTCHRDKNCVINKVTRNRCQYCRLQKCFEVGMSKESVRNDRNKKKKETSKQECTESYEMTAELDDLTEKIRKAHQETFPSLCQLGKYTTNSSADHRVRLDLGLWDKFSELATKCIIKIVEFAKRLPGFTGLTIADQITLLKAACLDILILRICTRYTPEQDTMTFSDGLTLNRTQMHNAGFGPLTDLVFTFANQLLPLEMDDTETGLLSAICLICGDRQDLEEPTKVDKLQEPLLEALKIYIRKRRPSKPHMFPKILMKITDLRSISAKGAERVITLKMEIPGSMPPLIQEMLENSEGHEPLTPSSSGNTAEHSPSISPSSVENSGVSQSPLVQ

Assay [19] addresses human RAR-related Orphan Receptor beta (RORb), RORB (gene 6096) (UniProt Q92753). In words: ATG_RORb_TRANS: Attagene TRANS-FACTORIAL HepG2 Assay for human RAR-related Orphan Receptor beta (RORb) (AID 2283010; active means hit-call score of the fitted dose curve at least 0.9, where 1 is the maximum). A digest of the protocol:
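HepG2 cells transiently transfected with GAL4-UAS reporter units expressing chimeric NR-Gal4 protein; reporter mRNA measured 24 h after dosing by RT-PCR, 6-FAM labelling and capillary electrophoresis. Gain-of-signal fitted relative to DMSO baseline.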

Values joined by “and” are separate entries in the source; they are usually repeats but may differ in a detail not shown here. Identical values can stand only once. Records with an inconclusive call do not appear. Some structures have more than one record in an assay (separate samples or runs), and their calls can disagree. Active and inactive are the calls of the source. How the source made its calls, unless noted: active means hit-call score of the fitted dose curve at least 0.9, where 1 is the maximum; inactive means score below 0.9.

Chain of human Thyroid Receptor alpha (THRa1), THRA (gene 7067) (P10827 whole entry, looked up, the tested form may be a part): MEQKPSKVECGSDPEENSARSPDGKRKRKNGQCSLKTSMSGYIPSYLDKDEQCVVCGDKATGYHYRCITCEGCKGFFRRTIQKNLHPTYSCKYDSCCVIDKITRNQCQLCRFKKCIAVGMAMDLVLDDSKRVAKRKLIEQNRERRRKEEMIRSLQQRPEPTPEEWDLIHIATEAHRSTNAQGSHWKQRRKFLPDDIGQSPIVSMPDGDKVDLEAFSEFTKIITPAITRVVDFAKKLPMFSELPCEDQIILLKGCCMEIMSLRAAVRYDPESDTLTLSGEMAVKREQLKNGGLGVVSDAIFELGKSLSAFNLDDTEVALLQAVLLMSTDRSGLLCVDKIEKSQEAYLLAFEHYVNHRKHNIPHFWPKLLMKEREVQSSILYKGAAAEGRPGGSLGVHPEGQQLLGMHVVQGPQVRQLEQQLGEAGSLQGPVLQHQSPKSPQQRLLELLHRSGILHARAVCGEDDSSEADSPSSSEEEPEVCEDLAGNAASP
Chain of human Retinoid X Receptor beta (RXRb), RXRB (gene 6257) (P28702 whole entry, looked up, the tested form may be a part): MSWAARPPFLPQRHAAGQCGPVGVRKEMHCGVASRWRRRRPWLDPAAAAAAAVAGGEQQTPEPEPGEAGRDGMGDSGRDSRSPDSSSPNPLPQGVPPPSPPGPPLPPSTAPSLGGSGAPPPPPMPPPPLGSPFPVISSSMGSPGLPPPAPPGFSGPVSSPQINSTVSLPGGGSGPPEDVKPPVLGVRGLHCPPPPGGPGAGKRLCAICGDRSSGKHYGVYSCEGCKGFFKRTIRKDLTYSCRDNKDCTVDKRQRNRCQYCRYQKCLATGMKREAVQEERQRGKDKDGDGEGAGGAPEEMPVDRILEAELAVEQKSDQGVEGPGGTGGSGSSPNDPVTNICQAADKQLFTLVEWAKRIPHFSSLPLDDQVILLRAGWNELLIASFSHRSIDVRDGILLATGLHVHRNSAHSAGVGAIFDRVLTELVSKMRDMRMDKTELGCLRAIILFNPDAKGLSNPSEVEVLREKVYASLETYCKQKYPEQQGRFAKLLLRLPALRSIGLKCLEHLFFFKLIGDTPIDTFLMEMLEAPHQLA
Chain of Peroxisome proliferator-activated receptor gamma (Homo sapiens) (P37231 whole entry, looked up): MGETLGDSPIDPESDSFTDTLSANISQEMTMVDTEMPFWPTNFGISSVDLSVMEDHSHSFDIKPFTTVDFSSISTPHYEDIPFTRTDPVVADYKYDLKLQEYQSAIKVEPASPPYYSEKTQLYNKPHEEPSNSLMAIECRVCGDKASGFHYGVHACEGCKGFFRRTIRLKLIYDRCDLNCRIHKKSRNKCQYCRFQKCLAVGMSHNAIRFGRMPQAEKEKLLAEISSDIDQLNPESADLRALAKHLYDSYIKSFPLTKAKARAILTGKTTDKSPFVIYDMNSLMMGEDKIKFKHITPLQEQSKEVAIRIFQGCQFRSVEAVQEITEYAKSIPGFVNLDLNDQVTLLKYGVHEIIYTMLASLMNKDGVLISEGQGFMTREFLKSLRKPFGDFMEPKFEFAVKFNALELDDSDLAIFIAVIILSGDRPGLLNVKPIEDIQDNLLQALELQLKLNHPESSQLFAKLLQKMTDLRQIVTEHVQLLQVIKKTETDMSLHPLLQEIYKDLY
Chain of Nuclear receptor subfamily 1 group I member 2 (Homo sapiens) (O75469 whole entry, looked up, the tested form may be a part): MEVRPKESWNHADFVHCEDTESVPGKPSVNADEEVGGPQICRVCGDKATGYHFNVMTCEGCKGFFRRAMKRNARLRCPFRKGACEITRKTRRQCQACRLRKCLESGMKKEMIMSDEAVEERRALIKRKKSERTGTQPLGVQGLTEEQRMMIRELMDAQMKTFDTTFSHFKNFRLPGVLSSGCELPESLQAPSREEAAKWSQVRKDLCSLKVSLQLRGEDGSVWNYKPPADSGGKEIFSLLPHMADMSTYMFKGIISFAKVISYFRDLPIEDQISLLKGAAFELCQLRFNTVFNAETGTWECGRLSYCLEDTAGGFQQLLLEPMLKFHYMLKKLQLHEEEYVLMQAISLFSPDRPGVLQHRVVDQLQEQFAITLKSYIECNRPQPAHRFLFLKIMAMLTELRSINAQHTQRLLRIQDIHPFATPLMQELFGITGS
Chain of E-selectin (Homo sapiens) (P16581 whole entry, looked up): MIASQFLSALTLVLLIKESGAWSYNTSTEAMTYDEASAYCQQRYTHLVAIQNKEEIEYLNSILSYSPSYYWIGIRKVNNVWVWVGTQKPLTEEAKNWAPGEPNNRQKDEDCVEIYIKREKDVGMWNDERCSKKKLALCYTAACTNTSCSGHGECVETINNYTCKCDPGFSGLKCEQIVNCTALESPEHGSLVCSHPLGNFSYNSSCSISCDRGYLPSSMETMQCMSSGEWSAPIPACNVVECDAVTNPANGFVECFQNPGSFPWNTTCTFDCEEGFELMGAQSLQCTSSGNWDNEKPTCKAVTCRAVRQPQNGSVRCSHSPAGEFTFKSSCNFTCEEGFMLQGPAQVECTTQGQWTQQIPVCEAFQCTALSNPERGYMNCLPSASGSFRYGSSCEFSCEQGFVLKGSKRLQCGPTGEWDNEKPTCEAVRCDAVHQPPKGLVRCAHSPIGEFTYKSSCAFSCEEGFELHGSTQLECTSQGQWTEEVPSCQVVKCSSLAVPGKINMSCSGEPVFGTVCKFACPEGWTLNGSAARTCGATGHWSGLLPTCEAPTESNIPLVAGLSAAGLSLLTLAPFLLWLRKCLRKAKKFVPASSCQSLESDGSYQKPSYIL
Chain of human Peroxisome Proliferator-activated Receptor alpha (PPARa), PPARA (gene 5465) (Q07869 whole entry, looked up, the tested form may be a part): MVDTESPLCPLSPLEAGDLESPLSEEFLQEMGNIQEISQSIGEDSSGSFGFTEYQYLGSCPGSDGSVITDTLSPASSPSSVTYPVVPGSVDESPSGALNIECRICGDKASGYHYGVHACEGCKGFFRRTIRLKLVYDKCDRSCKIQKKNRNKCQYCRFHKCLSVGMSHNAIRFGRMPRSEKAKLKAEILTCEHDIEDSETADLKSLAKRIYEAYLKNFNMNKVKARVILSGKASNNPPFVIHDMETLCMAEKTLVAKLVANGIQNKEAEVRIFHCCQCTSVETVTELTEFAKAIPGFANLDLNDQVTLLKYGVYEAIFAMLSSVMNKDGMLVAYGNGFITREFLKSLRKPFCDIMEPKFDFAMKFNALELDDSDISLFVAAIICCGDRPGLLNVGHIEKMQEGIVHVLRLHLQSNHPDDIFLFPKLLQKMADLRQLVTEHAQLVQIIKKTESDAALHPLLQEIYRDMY
Chain of Retinoic acid receptor RXR-alpha (Homo sapiens) (P19793 whole entry, looked up, the tested form may be a part): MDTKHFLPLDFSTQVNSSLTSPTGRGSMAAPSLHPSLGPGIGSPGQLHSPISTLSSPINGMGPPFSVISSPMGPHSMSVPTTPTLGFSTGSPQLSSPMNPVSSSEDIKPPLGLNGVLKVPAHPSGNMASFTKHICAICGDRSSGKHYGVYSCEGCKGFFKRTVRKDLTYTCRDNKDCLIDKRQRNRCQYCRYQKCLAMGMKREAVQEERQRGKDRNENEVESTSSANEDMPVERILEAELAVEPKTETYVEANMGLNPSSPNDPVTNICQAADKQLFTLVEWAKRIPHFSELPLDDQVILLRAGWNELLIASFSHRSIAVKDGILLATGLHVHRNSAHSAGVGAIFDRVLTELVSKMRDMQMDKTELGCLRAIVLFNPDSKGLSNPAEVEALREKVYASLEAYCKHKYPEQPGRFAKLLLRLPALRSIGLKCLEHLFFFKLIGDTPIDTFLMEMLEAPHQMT
Chain of Cellular tumor antigen p53 (Homo sapiens) (P04637 whole entry, looked up): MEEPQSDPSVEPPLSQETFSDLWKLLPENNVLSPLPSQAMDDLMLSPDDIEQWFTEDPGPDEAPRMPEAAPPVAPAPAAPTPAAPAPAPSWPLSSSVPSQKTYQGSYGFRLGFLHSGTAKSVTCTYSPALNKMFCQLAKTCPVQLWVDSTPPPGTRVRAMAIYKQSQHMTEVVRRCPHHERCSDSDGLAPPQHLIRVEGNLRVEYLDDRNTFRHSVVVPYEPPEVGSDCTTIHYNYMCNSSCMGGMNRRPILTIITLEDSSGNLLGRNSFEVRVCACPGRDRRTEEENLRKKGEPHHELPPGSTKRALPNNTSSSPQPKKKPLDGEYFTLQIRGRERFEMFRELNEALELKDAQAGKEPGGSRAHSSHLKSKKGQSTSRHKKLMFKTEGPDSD
Chain of human RAR-related Orphan Receptor beta (RORb), RORB (gene 6096) (Q92753 whole entry, looked up, the tested form may be a part): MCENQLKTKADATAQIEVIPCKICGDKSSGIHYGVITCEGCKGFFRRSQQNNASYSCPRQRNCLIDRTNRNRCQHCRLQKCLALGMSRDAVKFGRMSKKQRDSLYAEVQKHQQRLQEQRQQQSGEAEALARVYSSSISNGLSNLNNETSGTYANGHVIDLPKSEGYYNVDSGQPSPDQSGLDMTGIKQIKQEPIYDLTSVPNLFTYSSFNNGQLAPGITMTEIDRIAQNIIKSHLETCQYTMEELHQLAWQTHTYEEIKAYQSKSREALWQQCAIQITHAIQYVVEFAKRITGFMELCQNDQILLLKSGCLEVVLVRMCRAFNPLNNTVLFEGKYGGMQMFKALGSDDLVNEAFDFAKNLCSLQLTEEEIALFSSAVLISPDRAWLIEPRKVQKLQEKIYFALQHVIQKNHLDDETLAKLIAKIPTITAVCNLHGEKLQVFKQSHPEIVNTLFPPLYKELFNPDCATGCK

Turning to `CC(=O)O[C@]1(C(C)=O)CC[C@H]2[C@@H]3C=C(Cl)C4=CC(=O)[C@@H]5C[C@@H]5[C@]4(C)[C@H]3CC[C@@]21C`, the AC50 in assay [1] is 73.6 µM (active) and 64.9 µM (active) and 45.3 µM (active); in assay [7], 29.5 µM (active); in assay [13], 32.8 µM (active). The call in assay [1], in assay [2], in assay [3], in assay [4], in assay [5] and in [6] was inactive. Moreover, the result in assay [8], in assay [9], in assay [10], in assay [11] and in assay [12] was inactive.

In the case of `C=CCc1ccc(OC)c(OC)c1`, the molecule was classed as inactive in assay [1], in assay [14], in [2], in [15], in [3] and in [4]. Besides, the result in assay [5], in assay [6], in assay [7], in [8], in [9] and in assay [10] was inactive. For the same molecule, the result in assay [17] and in [13] was inactive. In addition, the AC50 in assay [16] is 28.8 µM (active); in [11], 65.4 µM (active).

Take `CCCCCCCC(=O)OC`: the result in assay [1], in assay [14], in assay [2], in [15], in assay [3] and in assay [4] was inactive. Also, the molecule was classed as inactive in assay [5], in assay [6], in assay [7], in assay [16], in [11] and in [12]. For the same molecule, the result in assay [17] and in assay [13] was inactive.

Take `CCCCCCC(C=O)=Cc1ccccc1`: the AC50 in assay [1] is 159 µM (active); in assay [2], 27.4 µM (active); in assay [15] it was 36.6 µM (active); in assay [3] it was 35.6 µM (active); in [4], 36.6 µM (active); in [5] it was 27.2 µM (active) and 15.8 µM (active). In addition, the AC50 is 36.6 µM (active) in [6]; 31.8 µM (active) in assay [7]; 27.4 µM (active) and 6.91 µM (active) in assay [8]; 100 µM (active) in assay [16]; 65.6 µM (active) and 39.1 µM (active) in [11]. For the same molecule, the molecule was classed as inactive in [1], in [18], in assay [16], in [19], in assay [10] and in [13].

Consider `O=[Si]=O`, for which the call in assay [1], in assay [14], in assay [2], in assay [15], in assay [3] and in assay [4] was inactive. In addition, the outcome in [5], in assay [6], in assay [18], in [7], in assay [8] and in [19] was inactive. Moreover, the call in [10], in [11], in [12], in assay [17] and in assay [13] was inactive.

With `CC(C)(C)c1ccccc1`, the outcome in assay [1], in assay [14], in assay [2], in assay [15], in assay [3] and in [4] was inactive. Also, the molecule was called inactive in [5], in assay [6], in [7], in assay [19], in assay [17] and in [13].
